The entries come from a sample that favours hits as a whole.
IDE exosite inh: insulin-degrading enzyme (human) exo-site inhibition | P14735 | purified IDE, FL-6b probe fluorescence polarization; stronger effect = lower value | z-score at 20 µM | 17,000 tested, 6.3% active | AID 1259349;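 active = z-score of -3 or lower, meaning strong loss of probe binding signal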;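 note: His-tagged human IDE residues 42-1019 made in E. coli with 30 nM FL-6b probe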
Target sequence (P14735 42-1019 limits assumed): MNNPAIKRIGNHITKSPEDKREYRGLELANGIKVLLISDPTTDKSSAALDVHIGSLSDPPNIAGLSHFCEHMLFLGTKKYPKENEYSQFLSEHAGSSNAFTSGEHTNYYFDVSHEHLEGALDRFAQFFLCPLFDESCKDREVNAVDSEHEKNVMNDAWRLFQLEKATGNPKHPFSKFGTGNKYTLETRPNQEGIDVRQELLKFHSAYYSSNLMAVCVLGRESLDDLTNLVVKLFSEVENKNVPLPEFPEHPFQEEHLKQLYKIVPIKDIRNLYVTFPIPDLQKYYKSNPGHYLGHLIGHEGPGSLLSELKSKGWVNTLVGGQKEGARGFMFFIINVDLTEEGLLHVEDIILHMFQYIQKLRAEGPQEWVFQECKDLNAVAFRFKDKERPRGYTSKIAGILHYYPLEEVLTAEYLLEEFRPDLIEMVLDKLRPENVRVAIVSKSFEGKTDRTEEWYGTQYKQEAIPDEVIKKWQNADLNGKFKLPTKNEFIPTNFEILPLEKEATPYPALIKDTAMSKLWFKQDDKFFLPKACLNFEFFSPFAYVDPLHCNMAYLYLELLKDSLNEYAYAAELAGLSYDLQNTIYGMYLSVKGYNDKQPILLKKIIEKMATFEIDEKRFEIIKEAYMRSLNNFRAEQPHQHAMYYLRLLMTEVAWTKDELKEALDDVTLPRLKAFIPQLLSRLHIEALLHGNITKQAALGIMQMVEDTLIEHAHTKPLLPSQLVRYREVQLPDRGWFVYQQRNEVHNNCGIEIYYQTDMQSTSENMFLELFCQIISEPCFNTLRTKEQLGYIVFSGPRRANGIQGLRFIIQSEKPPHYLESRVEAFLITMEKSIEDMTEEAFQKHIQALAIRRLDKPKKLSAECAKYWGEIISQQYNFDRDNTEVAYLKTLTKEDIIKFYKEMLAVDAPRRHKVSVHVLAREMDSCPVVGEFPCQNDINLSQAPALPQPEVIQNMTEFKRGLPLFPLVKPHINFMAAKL
Numbers without * were called inactive; ! = not active in a repeat.

SMILES	IDE exosite inh
CCCC#Cc1ccc([C@H]2[C@H]3CN(S(=O)(=O)c4ccccc4F)CCCCN3[C@H]2CO)cc1	0.77
C[C@@H]1CN([C@H](C)CO)C(=O)c2cc(NS(=O)(=O)c3cn(C)cn3)ccc2O[C@@H]1CN(C)S(=O)(=O)c1ccc(F)cc1	0.72
O=C(c1cnccn1)N1CC(=O)N2[C@H](CO)[C@@H](c3ccc(/C=C/c4ccccc4)cc3)[C@@H]2C1	-5.5*
C/C=C/c1ccc([C@H]2[C@@H](CO)N(C(=O)C3CCC3)C23CN(C(=O)NC(C)C)C3)cc1	0.053
CN(C)C(=O)c1ccc(-c2ccc([C@@H]3[C@@H](CO)N(S(C)(=O)=O)[C@H]3C#N)cc2)cc1	-0.07
OC[C@@H]1[C@H](c2ccccc2)C2(CN(Cc3nccs3)C2)N1CC1CCOCC1	2
COc1ccc(C#Cc2ccc([C@H]3[C@@H](CO)N4C(=O)CN(C(=O)c5ccncc5)C[C@@H]34)cc2)cc1	0.67
CC(C)NC(=O)N1CC(=O)N2[C@H](C1)[C@@H](c1ccc(/C=C/c3ccccc3)cc1)[C@@H]2CO	-2.8
O=C(Nc1cccc(F)c1)N1CC(=O)N2[C@@H](CO)[C@H](c3ccc(C#Cc4cccnc4)cc3)[C@@H]2C1	1.5
O=C(C1CCCC1)N1CC(=O)N2[C@H](CO)[C@@H](c3ccc(-c4ccccc4F)cc3)[C@H]2C1	2.8
COc1ccc(NC(=O)N[C@H]2CC[C@H](CCNC(=O)CN3CCOCC3)O[C@H]2CO)cc1	-0.41
COc1ccc2c3c([nH]c2c1)[C@@H](CO)N(C(=O)CN1CCOCC1)CC31CN(Cc2ccccc2)C1	0.68
CO[C@H]1CN(C)C(=O)c2ccc(NS(=O)(=O)c3c(C)noc3C)cc2OC[C@H](C)NC[C@@H]1C	2.2
COc1ccc(C#Cc2ccc([C@H]3[C@@H](CO)N4C(=O)CN(C(C)=O)C[C@@H]34)cc2)cc1	3.9
C[C@@H]1C(=O)N[C@H](c2ccccc2)CC=CC[C@H](C)Oc2ccccc2C(=O)N1C (mixture of isomers)	-0.28
Cc1ccccc1-c1ccc(C2[C@H]3CNC[C@@H]2N3S(=O)(=O)c2ccc(F)cc2)cc1 (some centres not stated)	0.51
COc1cccc(CN2[C@@H]3CNC[C@H]2[C@H]3c2ccc(-c3ccccc3OC)cc2)c1	-3.4*
OC[C@@H]1[C@H](c2ccc(-c3ccccc3F)cc2)[C@@H]2CN(Cc3cncnc3)CCCCN12	-1.6
O=S(=O)(c1cccs1)N1CCCCN2[C@H](C1)[C@H](c1ccc(/C=C/c3ccccc3)cc1)[C@@H]2CO	-0.7
CN1C(=O)c2cc(NS(=O)(=O)c3cccc(F)c3)ccc2OC[C@@H]2O[C@H](CC(=O)N3CCc4ccccc4C3)CC[C@H]21	-0.18
Cc1ccccc1-c1ccc([C@H]2[C@@H](CO)N3CCCCN(S(=O)(=O)Cc4ccccc4)C[C@H]23)cc1	0.6
Cc1ccccc1-c1ccc(C2[C@@H]3CN(Cc4ccc5c(c4)OCO5)C[C@H]2N3)cc1 (some centres not stated)	-4.3*!
O=C1CN(S(=O)(=O)Cc2ccccc2)C[C@H]2[C@@H](c3ccc(C#Cc4cccc(F)c4)cc3)[C@H](CO)N12	3.5
O=C(C1CCOCC1)N1CC(=O)N2[C@@H](CO)[C@H](c3ccc(Br)cc3)[C@@H]2C1	4.2
N#C[C@H]1[C@@H](c2ccccc2C2=CCCCC2)[C@@H](CO)N1C(=O)NC1CCCC1	2.4
SMILES	IDE exosite inh
O=C(NC1CCCC1)N1CC(=O)N2[C@H](C1)[C@@H](c1ccc(-c3ccc(F)cc3)cc1)[C@@H]2CO	1.2
CCCC#Cc1ccc([C@@H]2[C@H](CO)N3CCCCN(C(=O)NC4CCCC4)C[C@@H]23)cc1	-5.2*
Cc1cccc(-c2ccc([C@H]3[C@H]4CN(C(=O)c5cccnc5)CC(=O)N4[C@H]3CO)cc2)c1	-2.8
CN(C)CC(=O)N1CC(=O)N2[C@H](CO)[C@@H](c3ccc(/C=C/c4ccccc4)cc3)[C@H]2C1	-5.6*
COc1ccccc1C#Cc1ccc([C@H]2[C@@H](CO)N3CCCCN(CCC(F)(F)F)C[C@@H]23)cc1	-6.9*
COc1cccc(-c2ccc3c(c2)[C@H]2[C@H](CCN2C(=O)Cc2ccncc2)[C@H](CO)N3C)c1	-0.47
COc1ccc(C#Cc2ccc([C@H]3[C@@H](CO)N4C(=O)CN(C(=O)c5ccccc5)C[C@@H]34)cc2)cc1	1.8
CC(=O)N1CC(=O)N2[C@H](CO)[C@@H](c3ccc(-c4cccc(C(=O)N(C)C)c4)cc3)[C@@H]2C1	2.3
COCC(=O)Nc1ccc2c(c1)C(=O)N(C)[C@H]1CC[C@@H](CC(=O)NCCCN(C)C)O[C@H]1CO2	-1.2
CCCNC(=O)N1CC(=O)N2[C@H](CO)[C@H](c3ccc(C#Cc4cccc(OC)c4)cc3)[C@@H]2C1	-2
CN(C)C(=O)c1cccc(-c2ccc([C@H]3[C@@H](CO)N(C(=O)C4CCCCC4)[C@H]3C#N)cc2)c1	0.65
COCC(=O)N1CC2(C1)[C@H](c1ccccc1)[C@H](CO)N2C(=O)NC1CCCC1	1.3
O=C(C1CCC1)N1CC(=O)N2[C@H](CO)[C@H](c3ccc(-c4cccnc4)cc3)[C@H]2C1	-2.1
CN1C(=O)c2cc(NC(=O)Nc3ccccc3Cl)ccc2OC[C@H]2O[C@@H](CC(=O)NCCCN3CCOCC3)CC[C@@H]21	-6.1*
O=C(NC1CCCCC1)N1CC(=O)N2[C@@H](CO)[C@H](c3ccc(-c4ccncc4)cc3)[C@@H]2C1	-0.0019
C[C@H]1CN([C@@H](C)CO)C(=O)CCCn2cc(nn2)CO[C@H]1CN(C)C(=O)NC1CCCCC1	0.073
COc1ccc(-c2ccc([C@H]3[C@@H](CO)N4C(=O)CN(C(=O)C5CCOCC5)C[C@@H]34)cc2)cc1	0.45
CCCNC(=O)N1CC(=O)N2[C@H](C1)[C@@H](c1ccc(C#Cc3cccc(OC)c3)cc1)[C@@H]2CO	0.17
COc1cccc(S(=O)(=O)N2CCCCN3[C@@H](CO)[C@@H](c4ccc(-c5ccccc5)cc4)[C@@H]3C2)c1	5.5
N#C[C@H]1[C@H](c2ccc(-c3cccnc3)cc2)[C@H](CO)N1C(=O)C1CC1	0.034
COc1cccc(-c2ccc([C@@H]3[C@@H](CO)N4C(=O)CN(C(=O)c5ccncc5)C[C@@H]34)cc2)c1	-2.8
CCC(=O)NC[C@@H]1[C@H](c2ccccc2)[C@H](CO)N1C(=O)C1CCC1	3
O=C(c1cccnc1)N1CC(=O)N2[C@H](CO)[C@@H](c3ccc(/C=C/c4ccccc4)cc3)[C@H]2C1	-5.4*
CN1C(=O)c2cc(NC(=O)Cc3cccs3)ccc2OC[C@@H]2O[C@H](CC(=O)NCCCN3CCOCC3)CC[C@@H]21	-1.4
COc1cccc(C#Cc2ccc([C@@H]3[C@@H](C#N)N(C(=O)c4ccccn4)[C@H]3CO)cc2)c1	1.5
SMILES	IDE exosite inh
COc1cccc(NC(=O)N[C@H]2CC[C@H](CC(=O)N3CCN(C)CC3)O[C@@H]2CO)c1	1.8
CCC(=O)N1CC(=O)N2[C@H](C1)[C@@H](c1ccc(-c3ccccc3F)cc1)[C@@H]2CO	-8*
O=C(Nc1ccccc1F)N1CCCCN2[C@H](CO)[C@H](c3ccc(C#Cc4ccccc4)cc3)[C@@H]2C1	-1.7
COc1ccc(C#Cc2ccc([C@H]3[C@H](CO)N4CCCCN(C(=O)c5ccncc5)C[C@@H]34)cc2)cc1	2.1
CC(C)N(C[C@@H]1[C@@H](c2ccccc2)[C@H](CO)N1S(C)(=O)=O)C(=O)CN(C)C	-0.16
COCC(=O)N1CCCCN2[C@H](CO)[C@@H](c3ccc(C#Cc4cccnc4)cc3)[C@H]2C1	2.7
O=C(c1ccc(F)cc1)N1CCCCN2[C@H](CO)[C@@H](c3ccc(-c4ccccc4)cc3)[C@H]2C1	3.4
